Screens (PubChem)
This is a sample that favours compounds with a hit; in the whole collection about 7.2% have one here.
AHR activator: activates the human aryl hydrocarbon receptor; activation, % at 5 µM; AID 2796; AHR-responsive luciferase reporter cells, luminescence; P35869; actives 2.5% (n = 320,000); in the data active = activation above about 47%;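 also: 0% = vehicle wells and 100% = reference agonist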
Bfl-1 A1 inh: inhibitors of the anti-apoptotic protein A1, read as caspase activation. caspase activation, % (no concentration beside the values). actives 0.066% (n = 330,000). MEF A1-2A-BIM cells, Caspase-Glo 3/7 luminescence, 3 h; percent of clofoctol response, vehicle zero;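 active = over half of replicate activation scores above 10%, or exactly half above 10 with the replicate mean above 10; inconclusive = replicate mean below 10 yet half the replicates above 10; inactive = over half of replicates below 10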
SUMO Mot1 rescue: blocks SUMOylation pathway, rescuing yeast Mot1-301 growth; S. cerevisiae Mot1-301 growth rescue, ATP luminescence, 38.5C; percent above DMSO median, 100 means doubled; AID 2716; growth rescue, % at 18.8 µM; actives 1% (n = 320,000);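 active = every valid replicate shows activation above 250% relative to neutral control wells; inactive = the rest, any valid replicate at or below 250%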;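 also: OY570 slx delta 5 strain wells were the positive control but not used for scaling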
ALR H2O2 inh: human ALR oxidase inhibition via reduced H2O2. P55789. purified ALR, DTT oxidation, H2O2 HRP-luminol luminescence. AID 485317. actives 3.8% (n = 290,000). inhibition, % (test concentration not listed);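 active = mean replicate inhibition above about 79%, with every replicate also reaching it, limit read from the data; inconclusive = only one of the two criteria met; inactive = mean below limit and not every replicate reaching it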
Efflux pump mplx: blocks antifungal efflux pumps in multiplex yeast assay; S. cerevisiae Candida pump triplex, Nile Red efflux; inhibition, % at 10 µM; actives 0.44% (n = 330,000); AID 485275;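 active = plate passing quality check with inhibition over a set limit, or well fluorescence over plate mean plus 4 SD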;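 also: Nile Red retained in pooled yeast measured as flow cytometry median fluorescence; 0% = buffer negative control and 100% = Enniatin B positive control; higher means more Nile Red kept so more efflux inhibition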
VLA-4 inh: inhibition in a human VLA-4 binding assay | P13612 | VLA-4 expressing cells, ligand binding flow cytometry | actives 0.2% (n = 330,000) | inhibition, % (about 7 µM as worked out from the volumes in the protocol); in the data active = inhibition above about 50%
Target sequence (P13612 whole entry, looked up): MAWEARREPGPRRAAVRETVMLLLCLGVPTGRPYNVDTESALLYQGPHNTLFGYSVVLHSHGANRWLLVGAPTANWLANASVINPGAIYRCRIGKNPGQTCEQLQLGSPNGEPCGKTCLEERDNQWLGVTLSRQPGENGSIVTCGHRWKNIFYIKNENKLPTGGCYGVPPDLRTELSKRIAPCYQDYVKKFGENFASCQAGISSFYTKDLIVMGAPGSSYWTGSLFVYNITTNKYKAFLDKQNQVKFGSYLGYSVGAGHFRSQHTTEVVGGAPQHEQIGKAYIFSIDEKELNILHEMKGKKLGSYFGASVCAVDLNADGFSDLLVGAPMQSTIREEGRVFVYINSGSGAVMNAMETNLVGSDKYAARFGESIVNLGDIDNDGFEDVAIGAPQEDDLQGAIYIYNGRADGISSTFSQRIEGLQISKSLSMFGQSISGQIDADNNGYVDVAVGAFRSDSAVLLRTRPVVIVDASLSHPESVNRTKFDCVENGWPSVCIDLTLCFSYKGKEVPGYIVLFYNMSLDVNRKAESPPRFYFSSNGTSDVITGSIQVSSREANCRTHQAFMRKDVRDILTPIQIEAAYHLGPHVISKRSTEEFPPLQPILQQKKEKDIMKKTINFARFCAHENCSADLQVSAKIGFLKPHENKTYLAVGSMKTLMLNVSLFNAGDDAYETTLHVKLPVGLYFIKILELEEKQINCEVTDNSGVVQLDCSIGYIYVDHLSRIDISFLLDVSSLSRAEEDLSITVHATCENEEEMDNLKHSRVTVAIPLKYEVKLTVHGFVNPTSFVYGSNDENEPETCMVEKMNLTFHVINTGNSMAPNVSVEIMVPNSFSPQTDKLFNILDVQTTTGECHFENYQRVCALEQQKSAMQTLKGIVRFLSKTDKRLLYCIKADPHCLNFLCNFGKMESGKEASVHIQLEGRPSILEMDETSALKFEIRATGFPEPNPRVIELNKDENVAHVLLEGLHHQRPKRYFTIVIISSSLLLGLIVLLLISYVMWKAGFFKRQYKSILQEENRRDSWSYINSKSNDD
Cmpd fluor yeast: counter-screen for efflux pump inhibitors: compound fluorescence; shares compounds with Efflux pump mplx; S. cerevisiae AD/pABC3, flow cytometry; fluorescence ratio to DMSO, % at 10 µM; actives 4% (n = 1,700);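 active = fluorescence ratio to DMSO above its plate's cutoff, the plate mean ratio plus 5 SD, cut at about 210% in these data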;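 also: unstained yeast with no Nile Red so the signal is compound autofluorescence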
CaMdr1 efflux inh: inhibitors of Candida albicans Mdr1 efflux pump; inhibition, % at 10 µM; shares compounds with Efflux pump mplx; S. cerevisiae AD/CaMDR1, Nile Red efflux, flow cytometry; AID 588518; actives 1% (n = 1,700); in the data active = inhibition above about 26%;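 also: 0% = DMSO vehicle and 100% = reference inhibitor; higher means more Nile Red retained so more efflux inhibition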
Cdr2 pump inh: blocks the Candida albicans Cdr2 efflux pump in yeast; shares compounds with Efflux pump mplx; S. cerevisiae AD/CaCDR2, Nile Red retention, flow cytometry; Nile Red retention ratio vs DMSO, % at 10 µM; actives 4% (n = 1,700); AID 588520; in the data active = Nile Red retention ratio vs DMSO above about 190%;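 also: higher ratio means more blocking of Cdr2 efflux of the dye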
Cdr1 pump inh: inhibitors of Candida albicans Cdr1 efflux pump | S. cerevisiae AD/CaCDR1, Nile Red efflux, flow cytometry | shares compounds with Efflux pump mplx | actives 1% (n = 1,700) | inhibition, % at 10 µM | AID 588522;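 active = inhibition above the screen-wide mean plus twice its standard deviation, cut at about 32% in these data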
Active calls of the source: *; ? = inconclusive; . = not tested or not shown.

SMILES	AHR activator	Bfl-1 A1 inh	SUMO Mot1 rescue	ALR H2O2 inh	Efflux pump mplx	VLA-4 inh	Cmpd fluor yeast	CaMdr1 efflux inh	Cdr2 pump inh	Cdr1 pump inh
COCCNC(=S)N/N=C/c1ccc(OCc2ccc(C(=O)OC)cc2)cc1	2	1	-10	0	0	3	.	.	.	.
COc1ccc(CC(=O)Nc2c3c(nn2C(C)(C)C)CS(=O)C3)cc1 (centres undefined)	0	0	-10	.	1.8*	14	114	0	100	0
Cc1ccc(C(C)C)c(OCC(=O)N2CCN(c3ncccn3)CC2)c1	0	3	-13	.	0	41	.	.	.	.
Fc1cc(F)cc(NC(=S)Nc2ccccc2N2CCOCC2)c1	9	-1	6	14	-1	-12	.	.	.	.
CCOC(=O)c1c(NC(=S)Nc2ccccc2)sc2c1CC(C)(C)SC2	20	0	60	-6	0.5*	-12	202	6	245*	4
COCCn1c(C)cc(C(=O)CSc2nc(C)nc3sc4c(c23)CCC4)c1C	9	1	295	-1	1.6*	-1	110	0	112	0
COc1ccc(CCN2CC(C(=O)N3CCCCCC3)CCC2=O)cc1 (centres undefined)	-1	0	-8	-14	0	5	.	.	.	.
COc1cc(-c2cc(C(=O)Nc3ccc(O)cc3)c3ccccc3n2)cc(OC)c1OC	18	0	-12	.	0	-4	102	0	98	0
Cc1c(C(=O)O)oc2ccc(S(=O)(=O)NC3CCCCCCC3)cc12	2	1	-19	6	1.0*	0	100	0	96	0
COc1cc(/C=C/C(=O)N2C(=O)c3cccc(N)c3C2=O)cc(OC)c1OC	5	2	-3	10	0	24	.	.	.	.
O=C1OCCN1C(=O)[C@H]1[C@H](c2ccc(F)cc2)C(c2cccc(Cl)c2)=NN1c1ccccc1	.	.	.	.	1.4*	.	110	0	97	0
C=CCN=c1scc(-c2ccccc2)n1/N=C/c1ccccn1	35	-1	-1	28	0	18	.	.	.	.
COc1ccc(C2C=C(c3ccc(F)cc3)NC(=S)N2)cc1OC (centres undefined)	9	0	0	-14	0	0	.	.	.	.
O=C(CSc1ccc(-c2ccccc2)nn1)NC1CCCCC1	12	2	65	-6	5.7*	2	98	0	95	0
CCc1ccc(N2CN(Cc3ccco3)CNC2=S)cc1	3	1	-27	30	0	-8	.	.	.	.
Cc1ccc(CNC(=O)CCc2c(C)nn(-c3ccc(N4CCOCC4)nn3)c2C)cc1	5	0	4	4	2.0*	5	100	0	112	0
CC(C)[C@H](NC(=O)OCc1ccccc1)C(=O)OCC(=O)NC1(C#N)CCCC1	-2	0	4	-2	0	-1	.	.	.	.
COc1ccc2[nH]c3c(C)c4ccncc4c(C)c3c2c1	32	0	-13	45	2.8*	-257	125	0	103	0
CCOc1ccc(CNC(=O)CCn2c(=O)oc3ccccc32)cc1OC	1	0	-5	-9	0	0	.	.	.	.
CNC(=S)NNC(=O)c1ccc(=O)n(Cc2ccc(Cl)cc2Cl)c1	0	0	-4	15	0	8	.	.	.	.
CC(=O)N1CCC(C(=O)N2CCN(S(=O)(=O)c3ccc(Cl)s3)CC2)CC1	-2	0	1	4	0	-4	.	.	.	.
Cc1ccccc1SCC(=O)Nc1cc(S(=O)(=O)N2CCOCC2)ccc1N1CCOCC1	1	-1	4	-7	0.8*	23	108	0	110	0
O=C1CCc2cc(S(=O)(=O)NCCC(=O)N3CCN(c4cccc(Cl)c4)CC3)ccc2N1	-2	0	64	12	0	4	.	.	.	.
